Sampled rows, rich in hits. Any-hit rate of the full collection: about 5.7%.
DAX1 inh-1 – inhibits human nuclear receptor DAX1; P51843; HEK293 Gal4-DAX1 luciferase reporter, luminescence; inhibition, % at 6.75 µM; 0.99% of 340,000 active;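 active means inhibition above the mean over all tested compounds plus 3 SD, cut at about 4.2% in these data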;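 further: 0% = DAX1-transfected cells with DMSO and 100% = empty-vector control cells with DMSO; inhibition shows as a rise in luminescence from relieved DAX1 repression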
DAX1 inh-2 – inhibitors of DAX1 repression of SF-1 activated StAR promoter; HEK293T StAR-luciferase reporter, SF-1/DAX-1 repression relief; inhibition, % at 6.8 µM; 1.1% of 370,000 active; AID 652010;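 active means inhibition above the mean over all tested compounds plus 3 SD, cut at about 3.6% in these data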;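 further: 0% = DAX-1 cells with DMSO and 100% = cells lacking DAX-1 with DMSO; higher inhibition means more luminescence from relief of DAX-1 repression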
hgDAF-12 ag – activates the H. glycines DAF-12 receptor ligand-binding domain | HEK293 GAL4-hgDAF12 UAS-luciferase reporter, agonist luminescence; normalized to butyrate control | activation, % at 6.8 µM | 1.8% of 370,000 active | AID 687014;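 active means activation above a cutoff set at the mean of all screened compounds plus 3 SD, cut at about 10% in these data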;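 further: 0% = DMSO wells and 100% = sodium butyrate wells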
AHR act – activates the human aryl hydrocarbon receptor; 2.5% of 320,000 active; activation, % at 5 µM; P35869; AHR-responsive luciferase reporter cells, luminescence; AID 2796; in the data active means activation above about 47%;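 further: 0% = vehicle wells and 100% = reference agonist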
Target sequence (P35869 whole entry, looked up): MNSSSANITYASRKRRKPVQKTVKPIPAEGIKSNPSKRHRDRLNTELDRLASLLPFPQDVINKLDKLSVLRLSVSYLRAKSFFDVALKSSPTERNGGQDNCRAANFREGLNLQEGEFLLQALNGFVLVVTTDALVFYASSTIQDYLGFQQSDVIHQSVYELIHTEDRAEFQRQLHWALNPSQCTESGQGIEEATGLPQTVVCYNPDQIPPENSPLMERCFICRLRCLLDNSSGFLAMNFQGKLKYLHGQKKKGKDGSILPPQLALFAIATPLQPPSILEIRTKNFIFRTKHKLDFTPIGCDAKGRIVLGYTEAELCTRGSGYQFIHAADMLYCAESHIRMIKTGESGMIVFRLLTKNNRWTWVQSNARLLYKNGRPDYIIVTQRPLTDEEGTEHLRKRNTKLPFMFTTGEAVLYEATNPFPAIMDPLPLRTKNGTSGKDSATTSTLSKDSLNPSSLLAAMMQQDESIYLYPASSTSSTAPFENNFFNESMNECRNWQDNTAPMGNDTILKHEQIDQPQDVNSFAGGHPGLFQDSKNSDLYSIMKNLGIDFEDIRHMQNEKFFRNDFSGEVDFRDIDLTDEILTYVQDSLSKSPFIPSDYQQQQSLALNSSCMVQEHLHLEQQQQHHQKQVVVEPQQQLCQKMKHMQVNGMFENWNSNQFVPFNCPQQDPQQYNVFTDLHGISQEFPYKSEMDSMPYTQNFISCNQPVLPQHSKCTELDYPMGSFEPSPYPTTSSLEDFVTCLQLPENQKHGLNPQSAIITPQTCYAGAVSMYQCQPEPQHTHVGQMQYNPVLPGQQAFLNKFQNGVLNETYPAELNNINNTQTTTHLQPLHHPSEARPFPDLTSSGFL
ssDAF12 agonist – activators of S. stercoralis DAF-12 nuclear receptor; AID 652126; activation, % at 6.8 µM; 1% of 370,000 active; HEK293 ssDAF-12/GRIP1 lit1-tk-luc reporter, luminescence; % of 3 µM dafachronic acid response;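 active means activation above the mean over all tested compounds plus 3 SD, cut at about 0.9% in these data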;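 further: 0% = DMSO-only wells and 100% = 3 µM delta7-dafachronic acid wells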
hcDAF-12 act – activates DAF-12 receptor from parasite H. contortus | HEK293 hcDAF-12 lit1-tk-luc reporter, luminescence; 0% DMSO, 100% Δ7-dafachronic acid | activation, % at 6.8 µM | 1.4% of 370,000 active;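 active means activation above the mean of all tested compounds plus 3 SD, cut at about 5.5% in these data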;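 further: 100% = response to 3 µM Δ7-dafachronic acid high control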
* = called active by the depositor; · = no result shown.

SMILES	DAX1 inh-1	DAX1 inh-2	hgDAF-12 ag	AHR act	ssDAF12 agonist	hcDAF-12 act
Cc1nn(-c2ccccc2)c(Cl)c1/C=N/NC(=O)c1ccco1	2	2	12*	3	-1	1
Cc1cc(C)cc(N=c2c([N+](=O)[O-])nn(-c3cccc(Cl)c3)n2O)c1	-1	-2	-1	69*	-2	0
CN(C)C(=O)c1ccc(NC(=O)c2sccc2-c2ccccc2)cc1	0	1	0	-3	0	-2
O=C1COc2ccc(C(=O)COC(=O)/C=C/c3ccc(Br)o3)cc2N1	0	0	0	2	-2	-2
Cc1cc(OCc2cc(C(=O)N(C)C(C)c3ccccn3)no2)cc(C)c1Cl (configuration not stated)	1	1	12*	5	0	3
COc1ccc2ccccc2c1/C=N/n1cnnc1	0	0	5	22	0	6.5*
NC(=O)CCCn1c(C(=O)c2cc(Cl)c(N)c(Cl)c2)c2ccc([N+](=O)[O-])cc2[n+]1[O-]	-3	-1	-7	77*	-1	-2
ONC(=Nc1ccccc1Cl)c1ccccc1Cl	-1	0	-1	6	0	-1
COc1ccc(Cc2nc(-c3ccccc3)no2)cc1	0	1	13*	4	-1	1
Cc1nc2c(-c3ccc(F)cc3)cnn2c(N)c1-c1ccc(F)cc1	4.3*	0	-4	0	-2	-1
O=C(Nc1ccc2c(c1)OCO2)c1ccc([N+](=O)[O-])cc1[N+](=O)[O-]	0	0	1	72*	-1	2
Cc1ccc(NC(=O)c2cnccn2)cc1C	4.6*	2	11*	2	0	3
Cc1ccc(NCCC(=O)c2ccc(Cl)cc2)cc1C	0	-1	1	2	0	1
O=C(Nc1ccc2c(c1)OCCO2)c1ccc(Cl)c([N+](=O)[O-])c1	3	1	13*	0	-1	3
COc1ccc2[nH]c(=O)c(CNc3ccccc3OC)cc2c1	4.5*	0	-1	24	-1	3
COc1ccc(CC(=O)N/N=C/c2cc(Br)cs2)cc1OC	-1	0	-1	0	-1	-3
COc1ccc2[nH]c(C(=O)Nc3ccc(F)cc3Br)cc2c1	3	0	4	50*	-1	4
Cc1ccc(Cl)cc1NC1=C/C(=N\S(=O)(=O)c2cccs2)c2ccccc2C1=O	0	0	-3	24	1.0*	2
COc1ccc(-c2csc(NC(=O)/C(N=Nc3ccccc3)=C(\C)O)n2)cc1	·	·	·	48*	·	·
C#CCOCCOCCOCCNc1nc(N2CCN(C(=O)[C@H](CCCCN)n3cc([C@@H](N)CC(C)C)nn3)CC2)nc(N2CCN(C(=O)[C@H](Cc3cc4ccccc4[nH]3)n3cc([C@@H](N)Cc4ccc(O)cc4)nn3)CC2)n1	0	·	·	6	·	·
O=C(NNC(=O)c1cccc2ccccc12)c1ccc(Cl)cc1Cl	0	0	0	·	0	1
COc1ccc(N2COC3c4cccc5cccc(c45)C32)cc1 (configuration not stated)	0	-1	-4	30	-1	0
CC(=O)c1nc2ccccc2n1CCc1ccccc1	2	0	1	55*	1.2*	0
COC(=O)c1cn(Cc2cccnc2)c(=O)c2ccccc12	-1	0	-1	2	0.9*	-2
Cc1ccccc1/C=C/c1nc2ccccc2c(=O)[nH]1	1	3	11*	70*	0	4
SMILES	DAX1 inh-1	DAX1 inh-2	hgDAF-12 ag	AHR act	ssDAF12 agonist	hcDAF-12 act
CCOC(=O)c1c(C)[nH]c(C2=NNC(=Nc3ccccc3OC)SC2)c1C	1	1	3	37	0	6.0*
CCOC(=O)C1=C(COC(=O)CSc2ccc(C)cc2)NC(=O)NC1C (configuration not stated)	1	1	1	1	-1	0
O=C(NCCO)[C@H](Cc1ccccc1)NC1(C(=O)NCCN2CCOCC2)CCCCC1	·	·	0	·	-2	0
O=C(Nc1ccccc1)c1ccc(=O)n(Cc2cccc(Cl)c2)c1	-3	-1	-3	21	-2	0
COc1ccc(NC(=S)NC(=O)/C=C/c2ccco2)cc1	4.8*	0	10	18	-1	1
CC(C)(C)NC(=O)C(c1ccccc1F)n1c(=O)c(-c2ccco2)nc2ccccc21 (configuration not stated)	·	4.3*	2	·	-1	1
Cc1nc(N)nc(COc2ccccc2)n1	8.4*	1	7	6	-1	4
O=C(Nc1ccc2c(c1)OCO2)c1ccc2sc([C@@H]3O[C@H](CO)[C@@H](O)[C@H]3O)nc2c1	·	1	3	·	-1	0
CN(Cc1ccccc1)C(=O)c1ccc(NC(=O)c2ccccc2)cc1	0	-2	-1	-6	-1	-2
Cc1cc(C(=O)Nc2ccccc2Cl)n(-c2ccccc2)n1	1	0	-1	16	-1	3
Cc1nc(SCC(=O)Nc2cc(Cl)ccc2[N+](=O)[O-])nc(C)c1C	1	-1	-2	18	-1	-1
CCc1nc(NCc2cccnc2)c2oc3ccccc3c2n1	0	-1	-1	64*	-1	-1
CC(C)c1ccc(NC(=O)NC2CC3CCC(C2)N3Cc2cccs2)cc1 (configuration not stated)	-1	-1	-2	0	-1	-2
COC(=O)c1[nH]c2ccc(F)cc2c1NC(=O)C1=COCCO1	-1	1	1	23	-1	-1
C(=N\Nc1nc(-c2cccnc2)nc2ccccc12)/c1ccccc1	·	0	1	58*	-2	3
Cc1cc2nc(/C=C/c3nc4cc(C)c(C)cc4[nH]3)[nH]c2cc1C	0	0	0	17	0	0
Cc1ccc(C)c(NCC(O)c2ccccc2)c1 (configuration not stated)	-3	0	1	52*	-2	-2
Cc1cc([N+](=O)[O-])nn1CC(=O)N(C)C1CCCCC1	2	0	0	2	1	6.3*
Cn1c(/C(C#N)=C/c2ccc(O)cc2)nc2ccccc21	5.5*	1	7	2	1.2*	0
CCN1CCn2c3c(c4cc(Br)ccc42)CCCC31 (configuration not stated)	1	0	1	49*	-1	-1
CN1C=CC(=CC=C2C=CC(=O)C=C2)C=C1	0	1	0	1	-1	0
CCN(CC)c1nc(-c2ccccc2)ncc1S(=O)(=O)c1ccc(C)cc1	0	0	1	1	-2	0
CC(=O)Nc1ccc(-c2sc(Nc3cccc4ccccc34)n[n+]2-c2ccccc2)cc1	1	0	2	81*	0	1
O=C(COc1coc(CN2CCc3ccccc3C2)cc1=O)Nc1ccccc1F	-1	0	0	-2	-1	-2

Screens as filed in PubChem.
